Results taken from PubChem BioAssay AID1030 (National Center for Advancing Translational Sciences (NCATS), 2008).
About 16,000 (7.3%) of roughly 220,000 compounds were called active. Entries that show only a call come without a potency. About 25% were inconclusive and are not listed. Calls come from the whole dose curve; as a rule, active = well fitted inhibition curve with a large enough effect (not every such curve was filed as active); inconclusive = small, poorly fitted or top-dose-only effect, or another doubt; inactive = no such curve, though single readings can be large or run the other way. Many of the other results were omitted from the sample, so actives are more common in it than they were.
Potency is the fitted concentration of half-maximal effect.

The molecules below were run against Aldehyde dehydrogenase 1A1 (Homo sapiens) (UniProt P00352) (assay: qHTS Assay for Inhibitors of Aldehyde Dehydrogenase 1 (ALDH1A1)). Conditions: Purified ALDH1A1, NADH fluorescence, propionaldehyde substrate; series mostly up to 75.3 µM.
Chain of Aldehyde dehydrogenase 1A1 (Homo sapiens) (P00352 whole entry, looked up): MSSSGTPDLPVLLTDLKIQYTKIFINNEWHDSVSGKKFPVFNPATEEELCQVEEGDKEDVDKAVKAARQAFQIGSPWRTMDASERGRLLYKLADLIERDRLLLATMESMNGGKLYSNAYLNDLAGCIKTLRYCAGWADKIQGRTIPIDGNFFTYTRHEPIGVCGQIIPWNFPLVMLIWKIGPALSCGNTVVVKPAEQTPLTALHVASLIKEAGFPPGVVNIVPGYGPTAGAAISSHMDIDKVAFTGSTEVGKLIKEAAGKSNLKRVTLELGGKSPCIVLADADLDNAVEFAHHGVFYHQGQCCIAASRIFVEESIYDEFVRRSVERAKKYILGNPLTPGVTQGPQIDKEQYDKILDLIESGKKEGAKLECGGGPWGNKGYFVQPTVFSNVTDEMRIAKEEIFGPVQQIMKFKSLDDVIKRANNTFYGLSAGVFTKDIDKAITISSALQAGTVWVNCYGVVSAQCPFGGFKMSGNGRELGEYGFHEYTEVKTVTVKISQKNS
With CC(C)(C)OC(=O)NCCCCC1=CC2=CC(=O)C(C)(OC(=O)c3cccs3)C(=O)C2=CO1 (centres undefined) the Potency was “inactive”.
With CC(=O)Nc1ccccc1NC(=O)c1cc(C)cc(C)c1 the Potency was “inactive”.
With Cc1cccc(C2=N/C(=C/c3cccs3)C(=O)O2)c1 the Potency was “inactive”.
For CCCCCCCCC(=O)NCCOc1ccccc1, the Potency was “inactive”.
CC1COc2ccccc2N1S(=O)(=O)c1ccccc1 (centres undefined) was tested, and the Potency was “inactive”.
In the case of Cc1c(Cl)c([N+](=O)[O-])nn1CCCC(=O)NC(C)c1ccccc1 (centres undefined), the Potency is reported as “inactive”.
With COc1ccc(C2(CNC(=O)Cc3ccc(OC)c(OC)c3)CCCC2)cc1 the Potency was “inactive”.
Cc1c(CCC(=O)O)c(=O)oc2cc3occ(-c4ccccc4)c3cc12 was tested, and the Potency was “inactive”.
With CC(C)c1nccn1S(=O)(=O)c1cc([N+](=O)[O-])ccc1Cl the Potency was “inactive”.
For CCNC(=O)COc1cc(C)c(Br)c(C)c1, the Potency was “inactive”.
Cn1c(N)cc(-c2ccc(F)cc2)c(C#N)c1=O was tested, and the Potency was “inactive”.
For Cc1n[nH]c(=O)n1-c1ccc(C(C)C)cc1, the Potency was “inactive”.
For CC(=O)c1cccc(CN2CCC(CO)(Cc3ccccc3)CC2)c1, the Potency was “inactive”.
For C/C(N)=C(/C#N)C(=O)COC(=O)C1CCN(C(=O)c2ccc(Cl)cc2)CC1, the Potency was “inactive”.
For CC(NC(=S)Nc1ccc(OC(F)F)cc1)c1ccc(F)cc1 (centres undefined), the Potency was “inactive”.
With CN(C)S(=O)(=O)c1cccc(NC(=O)COC(=O)/C=C/c2cccs2)c1 the Potency was “inactive”.
COc1cccc(NC(=O)COC(=O)CCOc2ccccc2OC)c1 was tested, and the Potency was “inactive”.
O=C(COC(=O)c1cnc(Cl)c(Cl)c1)NCc1ccco1 was tested, and the Potency was 20 µM (active).
In the case of COc1cc(OC)cc(C(=O)OCC(=O)Nc2ccc(F)cc2F)c1, the Potency is reported as “inactive”.
CCN1CCC2(CCN(Cc3cn[nH]c3-c3ccc(OC)c(F)c3)C2)C1 (centres undefined) was tested, and the Potency was “inactive”.
With CCn1c2ccccc2c2cc(NC(=S)N3CCOCC3)ccc21 the Potency was “inactive”.
In the case of COc1ccc(C(=O)CN2C(=O)NC(C)(c3ccc(C)cc3)C2=O)cc1OC (centres undefined), the Potency is reported as “inactive”.
O=C(Nc1nc(-c2ccncc2)cs1)C1COc2ccccc2O1 (centres undefined) was tested, and the Potency was 3.55 µM (active).
For O=C(N/N=C/c1ccc2c(c1)OCO2)c1ccc(Cn2cc([N+](=O)[O-])cn2)o1, the Potency was “inactive”.
Cc1cc(C)cc(NC(=O)CSc2ccccc2)c1 was tested, and the Potency was “inactive”.
In the case of CC1Cc2ccccc2N1C(=O)CSc1nc2ccccc2o1 (centres undefined), the Potency is reported as “inactive”.
In the case of O=C(c1ccc(Cl)cc1)N1N=C(c2ccccn2)CC1(O)C(F)(F)F (centres undefined), the Potency is reported as “inactive”.
In the case of CCOC(=O)NC(=O)/C(C#N)=C\c1ccccc1, the Potency is reported as 7.08 µM (active).
In the case of Cc1ccc(Oc2cc(NC(=O)CCCn3nc(C)c([N+](=O)[O-])c3C)cc([N+](=O)[O-])c2)cc1, the Potency is reported as “inactive”.
For Cc1noc(C)c1S(=O)(=O)N(C)Cc1ccccc1, the Potency was “inactive”.
In the case of Cc1ccc(OCc2n[nH]c(=S)n2-c2ccc(C)cc2)cc1, the Potency is reported as “inactive”.
With Cc1cc(C)nc(NC(=O)Nc2ccccc2C(F)(F)F)n1 the Potency was 35.5 µM (active).
With O=C(/C=C/c1cn(-c2ccccc2)nc1-c1ccc2c(c1)OCCO2)NCCCN1CCOCC1 the Potency was “inactive”.
In the case of O=C(c1ccncc1)c1ccc([N+](=O)[O-])cc1, the Potency is reported as “inactive”.
For COc1cccc(NC(=O)c2nn(C34CC5CC(CC(C5)C3)C4)cc2[N+](=O)[O-])c1, the Potency was 0.224 µM (active).
In the case of N#Cc1cccc(CS(=O)(=O)c2nnnn2-c2cc(C(F)(F)F)cc(C(F)(F)F)c2)c1, the Potency is reported as “inactive”.
For COc1ccc(S(=O)(=O)N(C)CC(=O)N2CCCC2)cc1Cl, the Potency was “inactive”.
For COc1ccccc1N1CCN(CCCCOc2ccc(F)cc2)CC1, the Potency was 25.1 µM (active).
In the case of CCOc1ccc(S(=O)(=O)N(CC(=O)NCC(F)(F)F)Cc2ccco2)cc1, the Potency is reported as “inactive”.
In the case of O=C(c1ccccc1)c1ccc(OC(=O)N2CCCC2)cc1, the Potency is reported as “inactive”.
In the case of COc1ccc(C2C(C(C)=O)=C(O)C(=O)N2Cc2cccnc2)cc1 (centres undefined), the Potency is reported as “inactive”.
CSc1ccc(CN(C)CC(=O)NCc2ccc(F)cc2)cc1 was tested, and the Potency was “inactive”.
With CSCCC(NC(=O)c1ccc(=O)n(C)n1)c1nc2ccccc2[nH]1 (centres undefined) the Potency was “inactive”.
With CN(CCC1CCOCC1)Cc1cn[nH]c1-c1ccc(-c2ccccc2)cc1 the Potency was 10 µM (active).
COCCOC(=O)C1=C(C)Nc2nc(C)nn2C1c1ccccc1 (centres undefined) was tested, and the Potency was “inactive”.
CSc1ccc(S(=O)(=O)NCc2ccc(Cl)cc2)cc1 was tested, and the Potency was 22.4 µM (active).
For O=C(CSc1nnc(-c2ccccc2)o1)N1CCOCC1, the Potency was “inactive”.
In the case of CN(C)c1ccc(-n2cccc2/C=C2/SC(=Nc3ccc(F)cc3)NC2=O)cc1, the Potency is reported as “inactive”.
CCS(=O)(=O)c1cc([N+](=O)[O-])c(Sc2ccccc2N)s1 was tested, and the Potency was 3.55 µM (active).
For COc1ccccc1C1C(C#N)=C(N)Oc2c1c(-c1ccccc1)nn2-c1ccccc1 (centres undefined), the Potency was “inactive”.
For O=C1Nc2ccc(Br)cc2/C1=N/N=C/C1=C(N2CCOCC2)C(=C\c2ccccc2)/CC1, the Potency was 8.91 µM (active).
In the case of O=C(OCC(=O)N1CCN(C(=O)c2ccco2)CC1)c1ccccc1Cc1ccccc1, the Potency is reported as “inactive”.
For COc1ccc(S(=O)(=O)N2CCOCC2)cc1NC(=O)CSc1ncnc2ccccc12, the Potency was “inactive”.
With Cc1cc(NC(=O)CSc2nc3ccccc3n2CC(C)C)no1 the Potency was “inactive”.
For O=C(Nc1n[nH]c(C(F)(F)F)n1)c1cccs1, the Potency was “inactive”.
For Cc1ccccc1OCCOc1ccc([N+](=O)[O-])cc1/C=N/n1cnnc1, the Potency was “inactive”.
In the case of COc1ccc(C)cc1NC(=O)CSc1ccc(Cl)cc1, the Potency is reported as “inactive”.
For CC(C)Oc1ccc(Cc2n[nH]c(=S)n2Cc2ccccc2)cc1Cl, the Potency was “inactive”.
For Nc1ccc(OCC(O)C[n+]2ccc(CCS(=O)(=O)[O-])cc2)cc1 (centres undefined), the Potency was “inactive”.
In the case of COc1ccccc1OCc1ccc(C(=O)N2CCN(C)CC2)o1, the Potency is reported as “inactive”.
In the case of O=[N+]([O-])c1ccccc1SNc1ccccn1, the Potency is reported as 20 µM (active).
With CCCC(O)(CCC)C(=O)NN(C(=O)CCl)c1cccc(C)c1 the Potency was 39.8 µM (active).
For COc1ccc(C)cc1NC(=O)CCS(=O)(=O)c1cccc2nonc12, the Potency was “inactive”.
c1c2c(cc3sc(N4CCCCC4)nc13)OCCO2 was tested, and the Potency was 20 µM (active).
In the case of CCCNC(=O)c1c(Cl)cnn1-c1ccc(C)cc1, the Potency is reported as “inactive”.
NC(=O)COC(=O)c1cc(S(=O)(=O)N2CCN(c3ccccc3)CC2)ccc1Cl was tested, and the Potency was “inactive”.
O=C(Cc1ccc(F)cc1)N1CCN=C1SCc1cccc([N+](=O)[O-])c1 was tested, and the Potency was “inactive”.
In the case of C=CCOC(=O)NC(c1ccc(F)c(F)c1)C(C(=O)COC)C(=O)OC (centres undefined), the Potency is reported as “inactive”.
CN1CCN(CC(=O)C23CC4CC(CC(C4)C2)C3)CC1 was tested, and the Potency was 20 µM (active).
With COc1ccccc1CC(=O)Nc1ccc(F)cc1F the Potency was “inactive”.
For COc1ccccc1-n1ccnc1SCC(=O)NC(C)(C)C, the Potency was “inactive”.
With CC(=O)Cc1nsc(NC(=O)c2csc3c2CCCC3)n1 the Potency was “inactive”.
In the case of O=C(CC1NCCNC1=O)Nc1cc(Cl)cc(Cl)c1 (centres undefined), the Potency is reported as “inactive”.
With CCOC(=O)/C=C/C(=O)OCC(=O)NC(c1ccccc1)c1ccccc1 the Potency was “inactive”.
